Bioassay records deposited in PubChem by several laboratories.
697 NFkB inh – lowers PMA/ionomycin-induced NF-kB signal in 697 B cells; 697 B-cell NF-kB luciferase reporter, 16 h; 0.33% of 330,000 active; inhibition, % at 4 µM; in the data active = inhibition above about 35%
aSyn 5UTR inh – 5' untranslated region of α-synuclein, MLPCN primary screen. 0.82% of 300,000 active. AID 1813. alpha-synuclein 5'UTR reporter, inhibitor activity. inhibition, % (tested at 7.5 µM); in the data active = inhibition above about 60%;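 note: H4 neuroglioblastoma cells stably carrying SNCA 5'UTR luciferase fusion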
Jurkat NFkB inh – inhibitors of the PMA/ionomycin-induced NF-kB reporter in Jurkat cells | inhibition, % at 4 µM | AID 435003 | PMA/ionomycin-induced NF-kB luciferase reporter, luminescence | 0.53% of 330,000 active; in the data active = inhibition above about 50%
Gli-Sufu antag – antagonists of Gli-Sufu signaling | 0.74% of 340,000 active | Sufu-KO-LIGHT fibroblasts, Gli luciferase reporter luminescence | inhibition, % at 5 µM | AID 588413;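 active = inhibition above about 55%, limit read from the data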
Mdm2 MdmX PPI – human Mdm2/MdmX binding inhibition. inhibition, % at 8 µM. SaOS-2 split-luciferase Mdm2/MdmX complementation, luminescence. 3% of 330,000 active. AID 485346. O15151+Q00987;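 active = inhibition of at least 50% at 8 µM in the primary screen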
KLF5 inhibitor – suppresses KLF5 promoter-driven expression. inhibition, % at 5 µM. 0.23% of 290,000 active. DLD-1 KLF5 promoter-luciferase reporter, luminescence;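 active = inhibition above a per-plate limit of that plate's mean compound inhibition plus 3 SD, cut at about 60% in these data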;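 note: higher means less KLF5 promoter-driven luciferase light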
Mdm2 MdmX conf – confirmation of human Mdm2/MdmX interaction inhibitors | shares compounds with Mdm2 MdmX PPI | Mdm2-MdmX binding, luminescent assay | inhibition, % at 8 µM | 55% of 10,000 active | AID 489028; in the data active = inhibition above about 40%
FLuc counter – counter-screen for Mdm2/MdmX inhibitors: full-length luciferase; AID 504607; shares compounds with Mdm2 MdmX PPI; SaOS-2 full-length luciferase counterscreen, luminescence; 77% of 6,200 active; inhibition, % at 8 µM;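 active = mean inhibition at 8 µM reaching about 37%, which flags the compound as non-specific, limit read from the data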;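 note: p53-null SaOS-2 cells with luciferase driven by a doxycycline-inducible promoter; compound on cells about two nights before reading with doxycycline added after day one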
Large screens that a line does not name were inactive (follow-up assays come after a bar, where shown). Only some compounds are listed: those with a hit (about 4.1% of all), similar ones and a draw of the others.

O=C(c1cc(-c2ccccc2)nc2ccccc12)N1CCN(c2ccccn2)CC1	none
Cc1coc2c1C(=O)C(=O)c1c-2ccc2c(C)cccc12	Mdm2 MdmX PPI 65 (no result: KLF5 inhibitor) | Mdm2 MdmX conf inactive
COc1cccc(CCN2CCC(CNS(=O)(=O)c3cc(-c4cc(C)no4)ccc3C)CC2)c1	Mdm2 MdmX PPI 54.9 | Mdm2 MdmX conf 49.8 | FLuc counter 67.0
Cc1cccc(/C=C/C(=O)c2cc(Br)ccc(=O)c2O)c1	Mdm2 MdmX PPI 54 | Mdm2 MdmX conf inactive | FLuc counter 73
Cc1ccc(C(=O)c2coc3c2C(=O)C(=O)c2ccccc2-3)cc1	none
NC(=O)N/N=C/c1c(Sc2nnnn2-c2ccccc2)nc2ccccn2c1=O	Mdm2 MdmX PPI 62 | Mdm2 MdmX conf 50 | FLuc counter inactive
COc1ccc(C2C(C#N)=C(N)Oc3c2ccc2cccnc32)cc1OC (stereo not given)	Mdm2 MdmX PPI 81 | Mdm2 MdmX conf 78 | FLuc counter 60
COc1ccc(C(=O)Oc2cc(/C=N/NC(N)=S)ccc2OC)cc1	none
COc1ccc(-c2onc3ccc(C(=O)/C=C/N(C)C)cc23)cc1	none
Cn1c(/C=C/c2ccccc2)nc2ccccc2c1=O	none
CC(Oc1cccc(Cl)c1)C(=O)Nc1nc(-c2ccccn2)cs1 (stereo not given)	aSyn 5UTR inh 64, Mdm2 MdmX PPI 68 (no result: KLF5 inhibitor) | Mdm2 MdmX conf 77 | FLuc counter 44
CCC(CC)CN1CCN=C1Nc1ccccc1	none (no result: aSyn 5UTR inh, KLF5 inhibitor)
COc1ccc(NC(=O)COC(=O)c2ccc(-n3cnnn3)cc2)cc1Cl	none (no result: KLF5 inhibitor)
COc1cc(S(=O)(=O)NCCOC23CC4CC(CC(C4)C2)C3)c(OC)cc1Cl	none
Cc1cccn2c(=O)c3cc(C(=O)NCCc4ccccc4)c(=N)n(CC4CCCO4)c3nc12 (stereo not given)	Mdm2 MdmX PPI 71.5 | Mdm2 MdmX conf inactive
O=C1/C(=C/c2ccc(F)cc2)SC(=S)N1CC(=O)N1CCCCC1c1cccnc1 (stereo not given)	Mdm2 MdmX PPI 74 | Mdm2 MdmX conf inactive
Cc1cc(Oc2nc3c(C)cccn3c(=O)c2/C=C(\C#N)S(=O)(=O)c2ccccc2)ccc1Cl	Mdm2 MdmX PPI 52 | Mdm2 MdmX conf inactive
N=c1oc2ccc3ccccc3c2cc1C(N)=S	Mdm2 MdmX PPI 86.8 | Mdm2 MdmX conf 45.8 | FLuc counter 66.3
COc1ccccc1-c1nnc(SCC(=O)Nc2ccc(Cl)cc2Cl)o1	none
COC(=O)c1cc(-c2c(-c3cc(OC)c(OC)c(OC)c3)noc2C)cc([N+](=O)[O-])c1	none
CC1CCN(C(=O)C(=O)Nc2sc3c(c2C(N)=O)CC(C)(C)OC3)CC1	none
COc1ccc(Oc2c(C=O)c3ccccc3n2C)cc1	none
CC1CCN(C(=O)C2CCC(=O)N(Cc3ccc(Cl)cc3)C2)CC1 (stereo not given)	none
COc1ccc(Cl)cc1NC(=O)CN(C)C(=O)c1n[nH]c2ccccc12	none (no result: KLF5 inhibitor)
COCCN(C(=O)COC(=O)CCOc1cccc(C)c1)c1c(N)n(Cc2ccccc2)c(=O)[nH]c1=O	none (no result: KLF5 inhibitor)
Brc1ccc(N/N=C(/N=Nc2nn[nH]n2)c2ccccc2)cc1	aSyn 5UTR inh 97, Mdm2 MdmX PPI 77 | Mdm2 MdmX conf 85 | FLuc counter inactive
C/C(=N/NC(=O)c1ccc(Cl)s1)c1ccc(NC(=O)COc2ccc(Cl)cc2)cc1	Mdm2 MdmX PPI 78 | Mdm2 MdmX conf inactive
O=c1nc(N/N=C/C=C/c2ccccc2)cn[nH]1	none
Cc1ccc(/C=C2\SC(=S)N(CCC(=O)NNC(=O)c3ccccc3O)C2=O)cc1	Mdm2 MdmX PPI 53 | Mdm2 MdmX conf inactive
COCCNC(=O)C(c1ccc(C)o1)N(C(=O)C(=O)NC1CCCCC1)c1ccc(F)cc1 (stereo not given)	none
O=C(Nc1ccc(Cl)cc1)c1cc2c(cc1O)[nH]c1ccccc12	Mdm2 MdmX PPI 97 | Mdm2 MdmX conf 93 | FLuc counter 58
Cc1ccc2nc(-c3ccccn3)c(Nc3ccccc3C)n2c1	Mdm2 MdmX PPI 86 | Mdm2 MdmX conf 75 | FLuc counter inactive
CC1(C)NC(=O)N(CCC(=O)Nc2cc(C(F)(F)F)ccc2Cl)C1=O	none (no result: aSyn 5UTR inh, KLF5 inhibitor)
O=C(CCn1cnc(-c2ccccc2)c1-c1ccccc1)N/N=C/c1ccc(O)cc1	none
C1=C(c2ccccc2)Nc2ccccc2N=C1c1ccccc1	none
CC(C)(C)c1ccc(-c2nnc3sc(-c4ccccn4)nn23)cc1	Mdm2 MdmX PPI 66 | Mdm2 MdmX conf 65 | FLuc counter inactive
O=C(Nc1cc(S(=O)(=O)N2CCOCC2)ccc1O)c1ccc(NS(=O)(=O)c2ccc(Cl)s2)cc1	none
O=C(Cc1ccc(F)cc1)Nc1nnc(-c2ccc(F)cc2)o1	none
